Several values for one entry are separate records, joined by “and”; a condition that tells them apart may be missing. Equal values may be shown once. Records with an inconclusive call do not appear. Activity calls are given as the source filed them. Calls come from the whole dose curve; as a rule, active = well fitted curve in the direction sought with a large enough effect in the repeat runs; inconclusive = weak or mixed curves; inactive = no such curve, though single readings can be large; an effect the other way counts as inactive or inconclusive.
Columns and labels:
[1] = qHTS RealTime-Glo MT Cell Viability Assay in HepG2 cells - 40 hour (AID 1224870); note: nearly all actives have a fitted effect of over 50% in size
Outline: (§1)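 Real-time viability: cells seeded at 600 per well together with NanoLuc and cell-permeant prosubstrate, compounds added after 5 h incubation. Luminescence tracked at 0, 8, 16, 24, 32 and 40 h of exposure.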

[2] = A CellTox Green Cytotoxicity Assay to monitor cytotoxicity in HEK293 cells - 40 hour (AID 1224871); note: nearly all actives have a fitted effect of over 45% in size
Outline: (§2)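 Nonlytic real-time cytotoxicity: HEK293 + CellTox Green reagent plated, 5 h preincubation, pintool compound addition (23 nL in DMSO), 37 C for 40 h, fluorescence measured at successive time points.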

[3] = qHTS RealTime-Glo MT Cell Viability Assay in HEK293 cells - 16 hour (AID 1224872); note: top concentration of the series differs between compounds; nearly all actives have a fitted effect of over 50% in size
Outline: (§3)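 Viability tracked continuously by luminescence as live cells reduce a prosubstrate for NanoLuc; HEK293 cells preincubated 5 h, compound-treated at 37 C, and read at 0, 8, 16, 24, 32 and 40 h.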

[4] = qHTS RealTime-Glo MT Cell Viability Assay in HepG2 cells - 8 hour (AID 1224873); note: nearly all actives have a fitted effect of over 55% in size
Outline: as §1

[5] = qHTS RealTime-Glo MT Cell Viability Assay in HEK293 cells - 40 hour (AID 1224874); conditions: RealTime-Glo luminescence; max response: stronger effect = lower value; note: nearly all actives have a fitted effect of over 50% in size
Outline: (§4)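 Cells were seeded together with NanoLuc luciferase and a prosubstrate that viable cells reduce to a luciferase substrate. After a 5 h incubation at 37 C/5% CO2, compounds were added and luminescence was measured repeatedly during 40 h of treatment.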

[6] = A CellTox Green Cytotoxicity Assay to monitor cytotoxicity in HEK293 cells - 24 hour (AID 1224875); note: series mostly up to about 77 µM; nearly all actives have a fitted effect of over 45% in size
Outline: as §2

[7] = qHTS RealTime-Glo MT Cell Viability Assay in HepG2 cells - 32 hour (AID 1224877); note: nearly all actives have a fitted effect of over 55% in size
Outline: (§5)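 Viability was tracked continuously by NanoLuc luminescence from prosubstrate reduced by living HepG2 cells, at successive time points over 40 h of compound exposure. Cells with reagent were preincubated 5 h at 37 °C before compound addition.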

[8] = A CellTox Green Cytotoxicity Assay to monitor cytotoxicity in HepG2 cells - 24 hour (AID 1224878); note: nearly all actives have a fitted effect of over 45% in size
Outline: (§6)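 Read-out is fluorescence of a cyanine dye excluded from live cells that stains DNA of dead HepG2 cells, with signal proportional to cytotoxicity. Plates were read at 0, 8, 16, 24, 32 and 40 h after compound addition.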

[9] = A CellTox Green Cytotoxicity Assay to monitor cytotoxicity in HepG2 cells - 40 hour (AID 1224879); note: nearly all actives have a fitted effect of over 40% in size
Outline: as §6

[10] = qHTS RealTime-Glo MT Cell Viability Assay in HEK293 cells - 0 hour (AID 1224880); note: top concentration of the series differs between compounds; nearly all actives have a fitted effect of over 45% in size
Outline: as §4

[11] = A CellTox Green Cytotoxicity Assay to monitor cytotoxicity in HEK293 cells - 32 hour (AID 1224881); note: nearly all actives have a fitted effect of over 40% in size
Outline: as §2

[12] = A CellTox Green Cytotoxicity Assay to monitor cytotoxicity in HepG2 cells - 0 hour (AID 1224882); note: nearly all actives have a fitted effect of over 35% in size
Outline: as §6

[13] = A CellTox Green Cytotoxicity Assay to monitor cytotoxicity in HEK293 cells - 8 hour (AID 1224884); note: nearly all actives have a fitted effect of over 35% in size
Outline: as §2

[14] = qHTS RealTime-Glo MT Cell Viability Assay in HepG2 cells - 16 hour (AID 1224885); note: nearly all actives have a fitted effect of over 50% in size
Outline: as §5

[15] = qHTS RealTime-Glo MT Cell Viability Assay in HEK293 cells - 24 hour (AID 1224886)
Outline: as §3

[16] = qHTS RealTime-Glo MT Cell Viability Assay in HEK293 cells - 8 hour (AID 1224887)
Outline: as §4

[17] = A CellTox Green Cytotoxicity Assay to monitor cytotoxicity in HEK293 cells - 16 hour (AID 1224888); note: nearly all actives have a fitted effect of over 35% in size
Outline: as §2

[18] = qHTS RealTime-Glo MT Cell Viability Assay in HepG2 cells - 0 hour (AID 1224889); note: nearly all actives have a fitted effect of over 50% in size
Outline: as §5

[19] = A CellTox Green Cytotoxicity Assay to monitor cytotoxicity in HepG2 cells - 16 hour (AID 1224876); note: nearly all actives have a fitted effect of over 45% in size
Outline: as §6

[20] = A CellTox Green Cytotoxicity Assay to monitor cytotoxicity in HepG2 cells - 32 hour (AID 1224883); note: nearly all actives have a fitted effect of over 50% in size
Outline: as §6
% is set by controls: 0 for no effect and ±100 for the full control effect.

O=C=Nc1ccc(Cc2ccc(N=C=O)cc2)cc1
inactive: Potency [1] | Potency [2] | Potency [3] | Potency [4] | max response [5] -12.4% and 1.24% | Potency [6] | Potency [7] | Potency [8] | Potency [9] | Potency [10] | Potency [11] | Potency [12] | Potency [13] | Potency [14] | Potency [15] | Potency [16] | Potency [17] | Potency [18]

O=CCc1ccccc1
inactive: Potency [1] | Potency [2] | Potency [3] | Potency [4] | max response [5] 1.86% and -0.86% | Potency [6] | Potency [19] | Potency [7] | Potency [8] | Potency [9] | Potency [10] | Potency [11] | Potency [12] | Potency [20] | Potency [13] | Potency [14] | Potency [15] | Potency [16] | Potency [17] | Potency [18]

O=C(OCc1ccccc1)c1ccccc1O
inactive: Potency [1] | Potency [2] | Potency [3] | Potency [4] | max response [5] -14.6% and -4.96% | Potency [6] | Potency [7] | Potency [8] | Potency [9] | Potency [10] | Potency [11] | Potency [12] | Potency [20] | Potency [13] | Potency [14] | Potency [15] | Potency [16] | Potency [17] | Potency [18]

CC(C)=CCCC(C)CCO (configuration not stated)
inactive: Potency [1] | Potency [2] | Potency [3] | Potency [4] | max response [5] -3.95% and 4.54% | Potency [6] | Potency [19] | Potency [7] | Potency [8] | Potency [9] | Potency [10] | Potency [11] | Potency [12] | Potency [20] | Potency [13] | Potency [14] | Potency [15] | Potency [16] | Potency [17]

CCC(C)(O)CCCC(C)C (configuration not stated)
inactive: Potency [1] | Potency [2] | Potency [3] | Potency [4] | max response [5] 0.571% and 1.24% | Potency [6] | Potency [19] | Potency [7] | Potency [8] | Potency [9] | Potency [10] | Potency [11] | Potency [12] | Potency [20] | Potency [13] | Potency [14] | Potency [15] | Potency [16] | Potency [17]

O=c1oc(=O)c2cc3c(=O)oc(=O)c3cc12
inactive: Potency [1] | Potency [2] | Potency [3] | Potency [4] | max response [5] 5.31% and 2.56% | Potency [6] | Potency [19] | Potency [7] | Potency [8] | Potency [9] | Potency [10] | Potency [11] | Potency [12] | Potency [13] | Potency [14] | Potency [15] | Potency [16] | Potency [17] | Potency [18]

O=C(/C=C/c1ccccc1)OCc1ccccc1
inactive: Potency [1] | Potency [2] | Potency [3] | Potency [4] | max response [5] 1.15% and -0.532% | Potency [19] | Potency [7] | Potency [8] | Potency [9] | Potency [10] | Potency [11] | Potency [12] | Potency [20] | Potency [13] | Potency [14] | Potency [15] | Potency [16] | Potency [17]

c1ccncc1
inactive: Potency [1] | Potency [2] | Potency [3] | Potency [4] | max response [5] 5.95% and 4.64% | Potency [6] | Potency [19] | Potency [7] | Potency [8] | Potency [9] | Potency [11] | Potency [12] | Potency [20] | Potency [13] | Potency [14] | Potency [15] | Potency [16] | Potency [17] | Potency [18]

CCCCCCCCCCCO
inactive: Potency [1] | Potency [2] | Potency [3] | Potency [4] | max response [5] -2.32% and 0.908% | Potency [6] | Potency [19] | Potency [7] | Potency [8] | Potency [9] | Potency [10] | Potency [11] | Potency [12] | Potency [13] | Potency [14] | Potency [15] | Potency [16] | Potency [17] | Potency [18]

C[Si](C)(C)O[Si](C)(C)C
inactive: Potency [1] | Potency [2] | Potency [3] | Potency [4] | max response [5] -0.246% and 0.761% | Potency [6] | Potency [7] | Potency [8] | Potency [9] | Potency [10] | Potency [11] | Potency [12] | Potency [20] | Potency [13] | Potency [14] | Potency [15] | Potency [16] | Potency [17]

Cc1ccc(C)c(O)c1C
inactive: Potency [1] | Potency [2] | Potency [3] | Potency [4] | max response [5] 1.3% and 2.18% | Potency [19] | Potency [7] | Potency [8] | Potency [9] | Potency [10] | Potency [11] | Potency [12] | Potency [20] | Potency [13] | Potency [14] | Potency [15] | Potency [16] | Potency [17] | Potency [18]

NC=O
inactive: Potency [1] | Potency [2] | Potency [3] | Potency [4] | max response [5] -1.02% and -20.4% | Potency [6] | Potency [19] | Potency [7] | Potency [8] | Potency [9] | Potency [10] | Potency [11] | Potency [12] | Potency [20] | Potency [13] | Potency [14] | Potency [15] | Potency [16] | Potency [17] | Potency [18]

— PubChem BioAssay (Tox21)
